Our source for the inhibition values is PubChem BioAssay AID602261 (Sanford-Burnham Center for Chemical Genomics, 2012).

One may read the inhibition as the drop in the measured response relative to a control, in per cent.

Structures are written as SMILES. Values joined by “and” are separate entries in the source; they are usually repeats but may differ in a detail not shown here. Equal values may be shown once. Out of some 360,000 compounds screened, about 2,400 (0.67%) were called active. The entries come from a sample that favours actives as a whole. A number with no mark means an inactive call.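 The calls were made as follows: active = compounds whose normalised, plate-corrected inhibition of enzyme fluorescence in the single-dose primary screen is 50% or more; inactive = the rest.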

The target of this assay is Fatty acid synthase (Homo sapiens) (UniProt P49327). Description: FAS thioesterase domain inhibitors, primary screen, biochemical, fluorescence intensity, uHTS (AID 602261).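 Also: 0% = DMSO with enzyme and 100% = substrate without enzyme.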 The settings on record: recombinant FAS-TE, OMFH fluorogenic substrate, fluorescence endpoint; at 15 µM; active compounds read high.
Fatty acid synthase (Homo sapiens), sequence (P49327 whole entry, looked up, the tested form may be a part): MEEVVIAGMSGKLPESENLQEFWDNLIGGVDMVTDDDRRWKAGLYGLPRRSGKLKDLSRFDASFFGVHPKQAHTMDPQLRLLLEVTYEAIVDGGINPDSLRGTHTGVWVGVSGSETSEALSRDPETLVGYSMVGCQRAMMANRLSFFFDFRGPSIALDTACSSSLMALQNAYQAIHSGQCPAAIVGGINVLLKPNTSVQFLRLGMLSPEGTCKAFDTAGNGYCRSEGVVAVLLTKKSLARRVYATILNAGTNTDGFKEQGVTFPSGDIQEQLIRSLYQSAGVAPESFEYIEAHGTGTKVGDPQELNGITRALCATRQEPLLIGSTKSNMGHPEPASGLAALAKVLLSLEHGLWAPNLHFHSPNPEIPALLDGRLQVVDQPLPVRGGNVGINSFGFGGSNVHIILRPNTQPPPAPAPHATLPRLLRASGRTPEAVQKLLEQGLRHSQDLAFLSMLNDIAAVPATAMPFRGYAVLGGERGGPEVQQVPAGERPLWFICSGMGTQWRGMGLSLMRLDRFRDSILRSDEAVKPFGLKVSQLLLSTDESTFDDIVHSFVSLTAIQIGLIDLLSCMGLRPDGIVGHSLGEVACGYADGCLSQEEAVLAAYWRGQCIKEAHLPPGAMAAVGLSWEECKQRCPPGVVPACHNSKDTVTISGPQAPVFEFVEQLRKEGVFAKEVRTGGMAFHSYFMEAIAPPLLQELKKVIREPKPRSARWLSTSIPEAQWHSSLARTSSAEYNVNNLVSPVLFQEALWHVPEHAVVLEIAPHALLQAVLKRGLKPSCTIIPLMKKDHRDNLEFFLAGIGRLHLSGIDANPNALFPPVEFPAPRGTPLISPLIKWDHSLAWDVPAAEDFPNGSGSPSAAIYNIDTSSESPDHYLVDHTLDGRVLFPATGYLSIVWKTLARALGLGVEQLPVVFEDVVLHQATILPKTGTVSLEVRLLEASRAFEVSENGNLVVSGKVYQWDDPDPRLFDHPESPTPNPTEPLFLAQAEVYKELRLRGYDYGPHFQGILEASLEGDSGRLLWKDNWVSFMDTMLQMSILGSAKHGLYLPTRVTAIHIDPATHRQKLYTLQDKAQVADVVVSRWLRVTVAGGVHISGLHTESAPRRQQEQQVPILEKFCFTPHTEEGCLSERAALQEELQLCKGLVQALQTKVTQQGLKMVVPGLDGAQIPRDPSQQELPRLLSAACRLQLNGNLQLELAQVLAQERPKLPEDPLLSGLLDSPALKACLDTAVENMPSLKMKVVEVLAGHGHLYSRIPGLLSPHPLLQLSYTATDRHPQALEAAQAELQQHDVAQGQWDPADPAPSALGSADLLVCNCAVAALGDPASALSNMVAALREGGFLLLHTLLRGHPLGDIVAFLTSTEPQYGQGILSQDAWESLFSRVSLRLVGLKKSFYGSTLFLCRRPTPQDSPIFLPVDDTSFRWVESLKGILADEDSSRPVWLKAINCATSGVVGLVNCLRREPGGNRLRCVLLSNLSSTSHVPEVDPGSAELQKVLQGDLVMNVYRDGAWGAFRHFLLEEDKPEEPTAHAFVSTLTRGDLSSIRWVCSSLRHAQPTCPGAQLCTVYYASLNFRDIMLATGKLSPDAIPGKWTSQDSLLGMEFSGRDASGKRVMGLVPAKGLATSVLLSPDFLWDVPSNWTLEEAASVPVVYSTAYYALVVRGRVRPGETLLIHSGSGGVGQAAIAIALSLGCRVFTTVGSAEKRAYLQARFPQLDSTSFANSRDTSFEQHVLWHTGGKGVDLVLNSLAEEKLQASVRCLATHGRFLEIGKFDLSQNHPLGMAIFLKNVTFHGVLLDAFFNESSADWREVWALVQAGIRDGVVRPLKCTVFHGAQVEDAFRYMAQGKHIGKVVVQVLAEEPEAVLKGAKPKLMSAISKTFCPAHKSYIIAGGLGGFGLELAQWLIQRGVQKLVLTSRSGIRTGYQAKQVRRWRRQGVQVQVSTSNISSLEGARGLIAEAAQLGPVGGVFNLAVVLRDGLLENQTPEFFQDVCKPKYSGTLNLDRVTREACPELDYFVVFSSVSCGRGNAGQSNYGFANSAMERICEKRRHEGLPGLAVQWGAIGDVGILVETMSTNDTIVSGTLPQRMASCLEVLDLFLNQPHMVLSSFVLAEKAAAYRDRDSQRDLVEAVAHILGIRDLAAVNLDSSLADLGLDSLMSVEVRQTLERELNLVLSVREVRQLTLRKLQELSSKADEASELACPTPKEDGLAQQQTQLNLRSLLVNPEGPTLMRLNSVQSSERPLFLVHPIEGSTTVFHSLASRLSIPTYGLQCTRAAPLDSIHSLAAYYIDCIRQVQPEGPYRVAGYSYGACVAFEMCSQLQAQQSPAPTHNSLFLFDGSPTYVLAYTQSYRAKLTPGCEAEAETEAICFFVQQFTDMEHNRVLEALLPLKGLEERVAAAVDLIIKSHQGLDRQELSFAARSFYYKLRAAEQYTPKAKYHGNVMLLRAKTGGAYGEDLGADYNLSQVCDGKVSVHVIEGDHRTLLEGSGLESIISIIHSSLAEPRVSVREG
Take `O=C(Nc1ccccc1Cl)c1ccccc1S(=O)(=O)c1ccccc1[N+](=O)[O-]`: the inhibition was 6.3%. `COc1ccc(C2CC(c3ccccc3)=NN2C(=O)CSc2nccc(=O)[nH]2)cc1` (stereo unspecified): the inhibition was -5.6%. In the case of `O=C(NCc1ccco1)c1ccc([N+](=O)[O-])cc1Cl`, the inhibition is 5.6%.

On to `CC/C(Cc1ccccc1)=N/NC(=O)CCn1nnc2ccccc21`, for which the inhibition was -8.1%. `CCN(c1ccccc1)S(=O)(=O)c1ccc(C(=O)Nc2ccccc2OC)cc1`: the inhibition is 19.5%. As to `COc1ccc(N2CCN(S(=O)(=O)c3cc(Br)cnc3N)CC2)cc1`, the inhibition is -1.1%. `Cc1ccc(NC(=O)N2CCC(O)(c3cccnc3)CC2)cc1`: the inhibition is -3.3%. Consider `O=C(c1cnccn1)N1CCN(S(=O)(=O)c2cccc(Cl)c2)CC1`, for which the inhibition is -6.3%. For the compound `Cc1ccc2cc3cc(C(=O)N4CCCCCC4)oc3nc2c1`, the inhibition is 77.7% (active). Take `Cc1ccc(S(=O)(=O)NCC(=O)N(CC(=O)NCC2CCCO2)c2cccc(F)c2)cc1` (stereo unspecified): the inhibition is -4.4%.

As to `Cc1cc(C(F)F)nn1CC(=O)NC1CCCCCC1`, the inhibition is -5.3%. Regarding `O=C(CP(=O)(c1ccccc1)c1ccccc1)N1CCOCC1`, the inhibition was -3.5%. As for `Cc1cc(Nc2cccc(F)c2)n2ncnc2n1`, the inhibition was -2.8%. The result for `CC(C)(C)NC(=O)NC(=O)COC(=O)Cc1ccc(Cl)cc1Cl` reads 69.5% (active).

Regarding `CCCn1c(N)c(C(=O)CSc2nc3ccccc3c(=O)n2-c2ccc(OC)cc2)c(=O)[nH]c1=O`, the inhibition is -0.6%. In the case of `COc1ccc(C2=NN(C(=O)CSc3nc(=O)n4ccc(C)cc4n3)C(c3ccc(C)cc3)C2)cc1` (stereo unspecified) it was 81.4% (active); in that of `COc1ccc(S(=O)(=O)Nc2ccc(F)cc2)c(C)c1C`, 1.1%; in that of `Cc1ccc(C(=O)N/C(=C\c2cn(C)c3ccccc23)C(=O)N2CCN(C)CC2)cc1`, -5%. For the compound `O=S(=O)(c1ccc(F)cc1)N1CC=C(c2ccccc2)CC1`, the inhibition was 27.5%. As for `CC(=O)N(Cc1cccs1)C1CCOC(C)(C)C1` (stereo unspecified), the inhibition was -7.2%. Take `CCN1CCN(c2sc(S(C)(=O)=O)nc2S(=O)(=O)c2ccc(Cl)cc2)CC1`: the inhibition is -2.8%. As for `CC(=O)c1nn(-c2cccc(Br)c2)cc1C(=O)c1cccc2ccccc12`, the inhibition was 27.7%.

For the compound `O=C(O)c1ccccc1-c1ccccc1C(=O)Nc1ccccc1Br`, the inhibition was -0.4%.

For the compound `Cc1ccc(S(=O)(=O)N(CC(O)CN2CCCCC2)c2cccc([N+](=O)[O-])c2)cc1` (stereo unspecified), the inhibition is 2.6%. Regarding `COc1ccc(-c2nc3cnccn3c2NC2CCCCC2)cc1-c1cccc(Cl)c1`, the inhibition is 32.3% and 25.3%. In the case of `Cc1cc(C)c2nc(-c3cccnc3)cc(C(=O)Nc3ccc(S(=O)(=O)Nc4onc(C)c4C)cc3)c2c1`, the inhibition was -0.1%.

With `CCCCN1C(=O)CCC(C(=O)O)C1c1ccc(OC)cc1` (stereo unspecified), the inhibition is -7.9%. For `O=[N+]([O-])c1ccc(CN2CC(N3CCC(c4ccccc4)CC3)CS2(=O)=O)cc1` (stereo unspecified), the inhibition was 69.8% (active). As to `CCCc1cc(-c2nc(-c3ccc(C)cc3)cs2)ccn1`, the inhibition was 56.3% (active). As for `CC(C)CC(=O)c1c[nH]c(C(=O)NCc2ccccc2)c1`, the inhibition was -3.6%. The result for `CCOC(=O)c1ccc(-c2ccc3ncnc(N(C)Cc4sccc4C)c3c2)o1` reads 26.5%.

For `O=c1ccc2c(-c3ccccc3S(=O)(=O)O)c3ccc(O)c(O)c3oc-2c1O`, the inhibition is 54.8% (active).

Take `CCC1CCC/C1=N\NC(=O)c1ccc(Cl)cc1` (stereo unspecified): the inhibition is -4.6%. Consider `COc1ccc(C2Nc3ccccc3C(=O)N2c2ccc(Cl)cc2)cc1Cn1cc([N+](=O)[O-])cn1` (stereo unspecified), for which the inhibition was 69.9% (active). In the case of `CCN(CCO)C(=S)Nc1cc(C(=O)OC)ccc1C(=O)OC`, the inhibition was -10.4%. Consider `Cc1ccc(S(=O)(=O)N2CCN(C(=O)c3ccccc3-c3nc4ccccc4s3)CC2)c(C)c1`, for which the inhibition was 15.3%. `O=C1[C@H]2[C@@H](c3ccc(F)cc3)N3C(=O)N(c4ccc(C(F)(F)F)cc4)C(=O)[C@@]3(Cc3ccccc3)[C@H]2C(=O)N1C1CCCCC1`: the inhibition is 91.3% (active). In the case of `CC1CN(C(=O)c2cc(COc3c(F)cccc3F)on2)CCN1C` (stereo unspecified) it was -5.4%; in that of `Cc1ccc(C2=NN(C(=O)CSc3nc(N)cc(N)n3)C(c3ccco3)C2)cc1` (stereo unspecified), 1.5%; in that of `CC1(c2cccc(N)c2)OCCO1`, -9.3%. In the case of `O=C(c1ccc2c(c1)C(=O)N(c1ccc(Cl)cc1)C2=O)N1CCN(c2ccccn2)CC1`, the inhibition was -5.5%. Take `Cc1nn(CCOc2ccc(Br)cc2)c(C)c1[N+](=O)[O-]`: the inhibition is 62.3% (active). As for `CCCn1c(SCC(=O)Nc2ccc(C)c(S(=O)(=O)N3CCOCC3)c2)n[nH]c1=O`, the inhibition is -3.3%.

`Cc1cccc(C(=O)OCC(=O)NC(C)C2CC3CCC2C3)c1O` (stereo unspecified): the inhibition is 20.1%. As to `O=[N+]([O-])c1ccc(NS(=O)(=O)c2ccccc2)c(Cl)c1`, the inhibition is -7%. `Cc1cc(C)c2c(=O)n3c(nc2c1)C(CC(C)C)NC(=O)c1cc2ccccc2cc1-3` (stereo unspecified): the inhibition was 2.3%. The result for `COc1ccc(/C=C(/NC(=O)c2ccco2)C(=O)Nc2ccc(C(C)=O)cc2)cc1` reads -1.1%.

For the compound `COc1cc(S(=O)(=O)N2CCOCC2)ccc1NC(=O)COc1ccc(N(C)S(=O)(=O)c2ccc(C)cc2)cc1`, the inhibition was 76.5% (active). Take `Cc1ccc(C(=O)C(=S)N2CCOCC2)cc1`: the inhibition is -7.7%. In the case of `COc1cc(-c2noc(C3CCCN(S(=O)(=O)c4cccc(Cl)c4)C3)n2)cc(OC)c1OC` (stereo unspecified) it was 50.7% (active); in that of `Cc1ccccc1-n1nnnc1SCCCC(=O)c1ccc(F)cc1`, 19.4%; in that of `CCOC(=O)N1CCN(Cc2nc3ccc([N+](=O)[O-])cc3c(=O)n2-c2cccc(OC)c2)CC1`, 72.4% (active). Turning to `COc1ccc(C2=NN(C(=O)c3ccccc3C(=O)O)C(c3ccccc3O)C2)cc1` (stereo unspecified), the inhibition is -6.4%. The result for `O=C1C2N=NN(CC(=O)N3N=C(c4cccc5ccccc45)CC3c3ccccc3)C2C(=O)N1c1ccccc1` (stereo unspecified) reads 84.2% (active). Consider `CCCCCOC(=O)c1ccc(N2C(=O)C3C4C=CC(C4)C3C2=O)cc1` (stereo unspecified), for which the inhibition was 83.5% (active). For the compound `O=C(CCNS(=O)(=O)c1cccs1)N1CCN(c2ccc(F)cc2)CC1`, the inhibition was -4.4%. Take `CN1CCN(Cc2nc3c(c(=O)n(C)c(=O)n3C)n2Cc2cccc3ccccc23)CC1`: the inhibition was 17.2%.

On to `Cc1cccc(N2CCN(C(=O)c3cc4c(=O)[nH]c5ccccc5c4n3C)CC2)c1C`, for which the inhibition is 5%. As to `CN(C)CCNc1ccc(-c2n[nH]c(=O)c3ccccc23)cc1[N+](=O)[O-]`, the inhibition was -2.9%.

With `CCOc1cc(/C=N/NC(=O)OC)ccc1OCCSc1ccc(Cl)cc1`, the inhibition was -4.3%. The result for `CCOC(=O)C1=CN(Cc2ccc(Br)cc2)S(=O)(=O)NC1C` (stereo unspecified) reads 9.4%; that for `CCC1OC(c2ccc([N+](=O)[O-])cc2)=Nc2ccccc21` (stereo unspecified), 14.7%.

In the case of `COc1cc(C(O)c2nc(-c3cnn(C)c3)cs2)ccc1F` (stereo unspecified), the inhibition was -5.1%.

With `COc1cc(OC)cc(C(=O)NC2CCN(C(=O)N3c4ccccc4Sc4ccccc43)CC2)c1`, the inhibition was 38.7%. In the case of `CCCCCCN1CCN(C2CN(Cc3cn(Cc4ccc(F)cc4)nn3)S(=O)(=O)C2)CC1` (stereo unspecified) it was -7.8%; in that of `Cc1cccc(N2CCC(NCc3c(C(=O)N4CCCCC4)nc4c(C)cccn34)CC2)c1`, -1.6%. For `O=C(O)c1ccc(COc2c(F)c(F)cc(F)c2F)o1`, the inhibition is -6.9%. The result for `Cc1cc2c(cc1C)N(C(=O)CN1C(=O)c3ccccc3C1=O)C(C)(C)c1ssc(=S)c1-2` reads 43.2%; that for `CC(C)(O)C#Cc1ncc(C(F)(F)F)cc1Cl`, -1.4%. The result for `Cc1ccc(N2C(=O)S/C(=C/c3cn(C)c4ccccc34)C2=O)cc1` reads 28.7%; that for `O=C1c2cccc(OCC(=O)N3N=C(c4cccs4)CC3c3ccc(F)cc3)c2CCN1Cc1ccccc1` (stereo unspecified), 30.6%.

Turning to `FC(F)(F)c1cccc(-c2cc3ccccc3nc2N2CCCC2)c1`, the inhibition is 18.4%.

For `O=C(Nc1ccccc1)c1ccc2nsnc2c1`, the inhibition is -6.4%. `CCCOc1ccc(/C(O)=C2/C(=O)C(=O)N(CCN(C)C)C2c2ccc(OC)c(OC)c2)cc1` (stereo unspecified): the inhibition is -4.4%. Consider `Fc1ccc2nc(Nc3nc4c(s3)CCCC4)sc2c1`, for which the inhibition is 7.4%. As to `Nc1c(C(=O)O)cnn1-c1ccccc1`, the inhibition is -1.5%. On to `O=C(NC(C(=O)NCCN1CCOCC1)C12CC3CC(CC(C3)C1)C2)C1CCCCC1` (stereo unspecified), for which the inhibition was -6.3%. `Oc1ccccc1C1=NN(c2ccccc2)C(c2ccccc2)C1` (stereo unspecified): the inhibition was 25.2%. As for `CC(=O)Nc1ccc(N2C(=O)C3C4CC(=O)C(c5ccccc54)C3C2=O)cc1` (stereo unspecified), the inhibition is -10%. The result for `O=C(Nc1ccc(C(F)(F)F)cc1)c1cccc(-n2cnnn2)c1` reads 64.5% (active).

Regarding `Cc1cccc([C@@H]2[C@@H]3C(=O)N(Cc4ccccc4)C(=O)[C@@H]3[C@]3(C)C(=O)N(c4ccc(Br)cc4)C(=O)N23)c1`, the inhibition was 39.4%. The result for `CN1CCN(S(=O)(=O)c2ccc(Nc3ccc(F)cc3)nc2)CC1` reads -0.3%; that for `O=C(Nc1ccc(C2CC2(Cl)Cl)cc1)c1cccc([N+](=O)[O-])c1` (stereo unspecified), 90.9% (active); that for `CC1CCN(c2oc(-c3ccccc3F)nc2C#N)CC1`, 20.3%. Turning to `COc1ccc2[nH]c3c(c2c1)CCN1C(=O)C(CC(=O)NCCCN(C)C)C[C@H](C(=O)N2CCOCC2)[C@@]31CCC1CCCC1` (stereo partly specified), the inhibition is 43.3%.

Regarding `O=S(=O)(Nc1ccc(-n2cnnn2)cc1)c1ccc(Cl)cc1`, the inhibition was 2.4%.
